The source of these data is PubChem BioAssay.

The nature of the experiment: probe aLefty1 binding on compound microarray – biochemical, small-molecule microarray, 635/667 nm fluorescence, primary screen (AID 1153).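 Note: score merges spot fluorescence with signal-to-noise ratio from the scanned slide images.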 As to conditions: higher = more signal.
Turning to `COC(=O)C(CC#Cc1ccc2c(c1)[C@]1(C(=O)N2)[C@H](C(=O)NC[C@H](O)c2ccccc2)[C@H]2C(=O)O[C@H](c3ccccc3)[C@H](c3ccccc3)N2[C@@H]1c1ccccc1OCCO)C(=O)OC`, the composite z-score is -0.0559.
With `CN(C)CCCNC(=O)[C@@]1(Cc2ccccc2I)c2ccccc2C(=O)N(C2CCCCC2)[C@H]1c1ccc(CO)cc1`, the composite z-score worked out at 0.482.
In the case of `CN1C(=O)C2C=CC(C(O)c3ccc(-c4ccccc4)s3)N(NC(=O)OC(C)(C)C)C2C1=O` (stereo unspecified) it was 0.335; in that of `CCCNC(=O)[C@@]1(Sc2ccc(C)cc2)CC(=O)N(Cc2ccccc2Cl)[C@@H]1c1ccc(CO)cc1I`, 1.08; in that of `CN(C)c1ccc(C(O)C2C=CC3C(=O)N(Cc4ccccc4)C(=O)C3N2n2cnnc2)cc1` (stereo unspecified), -0.115.
In the case of `C[C@@H]1ON(c2ccccc2)[C@H](c2ccccc2)[C@H]1C(=O)O` it was 0.106.
The compound `O=C1[C@H]2C=C(I)[C@H](C[C@@H]2c2ccccc2)[C@@]12CO2` gave a composite z-score of -0.15.
To `C=CCC(OC(C)=O)[C@@H]1[C@@H](N(Cc2ccc(-c3cccc(C(F)(F)F)c3)o2)C(=O)c2ccc(-c3ccccc3)cc2)c2cc(OCCCO)ccc2N1C(=O)c1ccc2ccccc2c1` (stereo partly specified) belongs 0.0718.
To `O=C(NCc1ccc(F)cc1)[C@H]1C[C@H]2C(=O)N3CCC[C@H]3C(=O)N2[C@H]1c1ccc(O)cc1` belongs -0.491; to `N#Cc1ccc(NN2C(C(O)C3CC=CCC3)C=CC3C(=O)N(c4ccccc4)C(=O)C32)cc1` (stereo unspecified), 0.364.
For the compound `CCCNC(=O)[C@@]1(c2ccc([N+](=O)[O-])cc2)CC(=O)N(C(C)C)[C@@H]1c1ccc(CO)cc1`, the composite z-score was -0.207.
